Most compounds without a hit are left out; they make up all but 2.9% or so of the library.
dFosB act = enhances mouse delta FosB homodimer DNA binding; P13346; purified delta FosB, TAMRA-CDK5 oligo fluorescence polarization; percent of positive-control signal above neutral wells; activation, % at 25 µM; hit rate 0.99% among 340,000;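 active means mean activation above about 17%, with every replicate also reaching it, limit read from the data, passing the limit was not always enough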
MEKK3 PB1 HTS = raises or lowers MEK5 binding to the human MEKK3 PB1 domain. binding response (% of control), % at 10 µM. Q99759. hit rate 1.4% among 290,000. bead-based flow cytometry, Alexa488-MEK5 binding to MEKK3; actives lie on both sides; 0 = blocked by unlabeled MEK5, 100 = vehicle. AID 1529;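 active means binding response more than 3 SD above or below the average of its plate-row segment, actives on both sides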;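 further: Alexa488 bead fluorescence after subtracting the streptavidin-only scavenger bead signal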
Target sequence (Q99759 whole entry, looked up, the tested form may be a part): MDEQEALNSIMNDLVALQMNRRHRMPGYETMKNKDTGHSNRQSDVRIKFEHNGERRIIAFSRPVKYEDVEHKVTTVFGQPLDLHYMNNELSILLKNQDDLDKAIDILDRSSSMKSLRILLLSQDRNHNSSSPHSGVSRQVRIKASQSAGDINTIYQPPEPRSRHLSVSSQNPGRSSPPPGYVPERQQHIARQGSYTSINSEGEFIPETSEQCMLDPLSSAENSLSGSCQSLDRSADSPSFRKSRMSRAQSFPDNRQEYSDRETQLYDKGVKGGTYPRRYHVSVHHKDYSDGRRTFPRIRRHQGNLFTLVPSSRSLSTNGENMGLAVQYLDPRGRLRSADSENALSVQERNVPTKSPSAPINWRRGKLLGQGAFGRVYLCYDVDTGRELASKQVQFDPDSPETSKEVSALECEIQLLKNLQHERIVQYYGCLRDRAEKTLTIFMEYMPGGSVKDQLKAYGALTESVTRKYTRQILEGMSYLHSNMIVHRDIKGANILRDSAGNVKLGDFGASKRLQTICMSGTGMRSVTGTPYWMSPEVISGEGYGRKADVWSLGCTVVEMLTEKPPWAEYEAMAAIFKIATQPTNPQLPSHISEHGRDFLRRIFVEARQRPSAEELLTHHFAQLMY
FID counter = fluorescent intercalator displacement, NS3 helicase counter-screen. inhibition, % at 7.9 µM. DNA fluorescent intercalator displacement, fluorescence. hit rate 0.17% among 290,000. AID 1845; in the data active means inhibition above about 37%;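 further: higher means more ethidium bromide displaced from hairpin DNA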
MEKK2wt PB1 HTS = raises or lowers MEK5 binding to wildtype human MEKK2 PB1 domain; Q9Y2U5; bead flow cytometry, Alexa488-MEK5 binding to MEKK2 WT; actives lie on both sides; binding response (% of control), % at 10 µM; hit rate 1.1% among 290,000; in the data active means binding response below about 67% or above about 130%
MEKK2 mut-MEK5 = signal of MEK5 binding to mutant human MEKK2 PB1 domain | bead flow cytometry, Alexa488-MEK5 binding to MEKK2 mutant | percent response, % at 10 µM | hit rate 0.35% among 290,000; in the data active means percent response above about 24%, passing the limit was not always enough
MEKK2wt confirm = raises or lowers MEK5 binding to wildtype human MEKK2, retest; shares compounds with MEKK3 PB1 HTS; bead flow cytometry, Alexa488-MEK5 binding to MEKK2 WT; actives lie on both sides; binding response (% of control), % at 10 µM; hit rate 2.4% among 5,900; in the data active means binding response below about 16% or above about 210%; inactive means in between
MEKK2mut confirm = signal of MEK5 binding to mutant human MEKK2, retest. shares compounds with MEKK3 PB1 HTS. bead flow cytometry, Alexa488-MEK5 binding to MEKK2 mutant. percent response, % at 10 µM. hit rate 2% among 5,900; in the data active means percent response mostly above about 71%, no sharp cut-off; inactive means mostly below about 38%;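 further: higher means compound restores mutant binding toward wildtype level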
MEKK3-MEK5 inh = MEKK3-MEK5 PB1 inhibition, single concentration confirmation. bead flow cytometry, Alexa488-MEK5 binding to MEKK3; stronger effect = lower value. hit rate 1.8% among 5,900. shares compounds with MEKK3 PB1 HTS. binding response (% of control), % at 10 µM. AID 1894;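 active means binding response below 72% of control, or above a set upper limit, though filed actives all read lower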
Each line names hits and unclear results; the compound was inactive in the other large screens (follow-up assays come after a bar, where shown); [ ] = another dose, or the depositor's remark.

COc1ccccc1N1CCN(S(=O)(=O)c2ccc(NC(C)=O)cc2)CC1	none
Cc1ccccc1OCCC(=O)Nc1ccccc1C(=O)NC1CC1	none (no result: MEKK3 PB1 HTS, FID counter, MEKK2wt PB1 HTS, MEKK2 mut-MEK5)
Cc1ccc(S(=O)(=O)N2CCC(C(=O)OCC(=O)N3CCCC3=O)CC2)cc1C	none (no result: MEKK3 PB1 HTS, FID counter, MEKK2wt PB1 HTS, MEKK2 mut-MEK5)
CCCc1nc2ccccc2n1Cc1ccccc1OC	none
CC(=O)c1ccc(NC(=O)Cn2cnc(S(=O)(=O)N3CCOCC3)c2)cc1	none
c1ccc(CSc2nnc3ccc(-c4cccs4)nn23)nc1	MEKK2 mut-MEK5 197.0 | MEKK2wt confirm inactive | MEKK2mut confirm inactive | MEKK3-MEK5 inh inactive
Cc1ccc(-n2nc(C)c(Sc3ccccc3[N+](=O)[O-])c2N)cc1	none
CCOc1ccc(-n2c(SCc3cc(=O)oc4cc(C)c(C(C)C)cc34)nnc2-c2cccnc2)cc1	MEKK3 PB1 HTS 128 | MEKK2wt confirm inactive | MEKK2mut confirm inactive | MEKK3-MEK5 inh inactive
COC(=O)n1ccc(C(=O)Nc2ccccc2F)n1	MEKK3 PB1 HTS 3.0[inhibitor], MEKK2wt PB1 HTS 3.0[inhibitor] | MEKK2wt confirm inactive | MEKK2mut confirm inactive | MEKK3-MEK5 inh inactive
O=C(NC1CCCCC1)C(c1ccc(Cl)cc1)N1CCC2(CC1)OCCO2 (configuration not stated)	MEKK3 PB1 HTS 2.0[inhibitor], MEKK2wt PB1 HTS 2.0[inhibitor] | MEKK2wt confirm inactive | MEKK2mut confirm inactive | MEKK3-MEK5 inh inactive
Cc1cc2cc(CNC(=O)c3ccc(Br)o3)ccc2n1C	MEKK3 PB1 HTS 66.0[inhibitor], MEKK2wt PB1 HTS 45.0[inhibitor] (no result: FID counter) | MEKK2wt confirm inactive | MEKK2mut confirm inactive | MEKK3-MEK5 inh inactive
CC(=O)Nc1ccc(N=Cc2c(O)c(C(=O)Nc3ccccc3)cc3ccccc23)cc1	MEKK2wt PB1 HTS 10.0[inhibitor] (no result: dFosB act) | MEKK2wt confirm inactive | MEKK2mut confirm inactive | MEKK3-MEK5 inh inactive
O=C(Nc1ccc(F)cc1)Nc1ccc(N2CCCC2)c(S(=O)(=O)Nc2ccccc2Cl)c1	none
COc1ccc(-n2ncc3c(NCCCN4CCOCC4)ncnc32)cc1	none
O=C(/C(=N/N=C/c1ccc(O)c(O)c1O)c1ccccc1)c1ccccc1	MEKK3 PB1 HTS 136 | MEKK2wt confirm inactive | MEKK2mut confirm inactive | MEKK3-MEK5 inh inactive
CCCSc1nnc(NC(=O)c2sc3nc(-c4cccs4)ccc3c2N)s1	none
CC(C)CCOc1cccc(OCC(=O)O)c1	MEKK3 PB1 HTS 183 | MEKK2wt confirm inactive | MEKK2mut confirm inactive | MEKK3-MEK5 inh inactive
CCC(C)(C)n1nnnc1CN(Cc1cc2cc(OC)ccc2[nH]c1=O)C1CCCC1	MEKK3 PB1 HTS 82[inhibitor] | MEKK2wt confirm inactive | MEKK2mut confirm inactive | MEKK3-MEK5 inh inactive
CCCOC(=O)c1ccc(OCC(O)CN2CCN(C(=O)c3ccccc3)CC2)cc1 (configuration not stated)	MEKK2 mut-MEK5 27.0 | MEKK2wt confirm inactive | MEKK2mut confirm inactive | MEKK3-MEK5 inh inactive
O=c1c(C=NCCN2CCNCC2)c(-c2ccccc2)[nH]n1-c1ccc([N+](=O)[O-])cc1	MEKK2wt PB1 HTS 179 (no result: dFosB act) | MEKK2wt confirm inactive | MEKK2mut confirm inactive | MEKK3-MEK5 inh inactive
Cc1cccc(NC(=S)NCc2ccc3c(c2)cc(C)n3C)c1C	MEKK3 PB1 HTS 78.0[inhibitor], MEKK2wt PB1 HTS 66.0[inhibitor] | MEKK2wt confirm inactive | MEKK2mut confirm inactive | MEKK3-MEK5 inh inactive
Cc1ccc(-c2cc(C(=O)NCc3ccc4c(c3)OCO4)no2)cc1	none
NC(=O)Cn1c(-c2nonc2N)nc2ccccc21	none
CCOC(=O)C1CCN(C(=O)COC(=O)CSc2ccc(C(N)=O)cc2[N+](=O)[O-])CC1	none
